These results are taken from PubChem BioAssay AID488862 (Broad Institute, 2010).

The structures appear in SMILES notation. About 1,200 (0.35%) of roughly 340,000 compounds were called active. The full list was thinned out, with actives kept by preference. Unmarked numbers belong to inactive results. No stated cut-off is given here; in the data, active means inhibition above about 52%; inactive means the rest.

A short description of the assay: inhibition of PrP 5' UTR reporter expression (AID 488862). Further: 0 = median of the neutral control wells. As to conditions: cell-based PrP 5' UTR mRNA reporter, plate reader; stronger effect = higher value; concentration not given here.
For `Cc1nc2nc(COc3ccccc3)[nH]n2c(=O)c1Cc1ccccc1`, the inhibition was -6.88%.

`CC(C)CC[n+]1ccn(C2=C([O-])c3ccccc3C(=O)/C2=N\S(=O)(=O)c2ccccc2)c1`: the inhibition was -17.3%.

Consider `CC(C)(C)C1CCc2c(sc3nc(SCC(N)=O)nc(N)c23)C1` (centres undefined), for which the inhibition is 67.4% (active).

For `COc1ccc(OC)c(S(=O)(=O)Nc2cccc(-c3ccc4nncn4n3)c2)c1`, the inhibition was -13.4%.

`CCOc1ccc(NC(=O)CCCCCN2C(=O)[C@@H]3Cc4ccccc4CN3C2=O)cc1`: the inhibition was -14.6%.

With `Cn1c(=S)sc2ccc3ccccc3c21`, the inhibition is -8.89%.

As to `Cc1ccc(OCCOCCOc2ccc(Br)cc2/C=N\NC(=O)c2ccncc2)cc1`, the inhibition is -18.1%.

For `CC1(C)O[C@@H]2[C@H](O1)[C@@H](COS(=O)(=O)O)O[C@H]2n1cnc2c(=O)[nH]cnc21`, the inhibition is -8.78%.

In the case of `CN=C1SC(C(=O)O)CC(=O)N1C` (centres undefined), the inhibition is -12.6%.

Regarding `O=C1OCC2=C1C(c1ccc(Cl)cc1)c1cc3c(cc1O2)OCO3` (centres undefined), the inhibition was 16.1%.

With `C=CCn1c(C)cc(C2=NNC(=NCC)SC2)c1C`, the inhibition is 93.9% (active).

For the compound `COC(=O)N1CN(C(=O)OC)CN(C(=O)OC)C1`, the inhibition was -16.8%.

Consider `COc1ccc(NC(=O)c2cc3nc(-c4ccccc4)cc(C)n3n2)cc1OC`, for which the inhibition was -26.9%.

On to `COc1ccc(Nc2ncnc3ccc(Br)cc23)c(OC)c1`, for which the inhibition is 72.3% (active).

With `Clc1ccc2nc(-c3ccccc3)nc(C(Cl)Cl)c2c1`, the inhibition is 92.7% (active).

`COC(=O)c1ccccc1NC(=O)CN(Cc1ccccc1)S(C)(=O)=O`: the inhibition was -21.1%.

Consider `O=C(CCc1ccccc1)NCCc1cccs1`, for which the inhibition was -25.9%.

As to `CC(=O)OC1C2(CC3N4C(=O)C5(CO)SSC4(CC31O)C(=O)N5C)OC(C)C(C)(C)C2=O` (centres undefined), the inhibition is 96.4% (active).

On to `COc1ccc(S(=O)(=O)Nc2cc(C)on2)cc1NC(C)=O`, for which the inhibition was -6.37%.

On to `COc1cccc(CN(C)C(=O)CC23CC4CC(CC(C4)C2)C3)c1OC`, for which the inhibition was -23.4%.

Turning to `COc1ccc(NC(=O)CN(C)C(=O)c2ccc(NC3CC3)c([N+](=O)[O-])c2)cc1`, the inhibition was -13.7%.

Take `C/C(=C(\C#N)C(=O)NCCCN1CCOCC1)N(C)C`: the inhibition is -31.6%.

On to `CCOc1ccc(N/C=C/C(=O)c2cc(OC)c(OC)c(OC)c2)cc1`, for which the inhibition was -105%.

Take `CCCS(=O)(=O)N1CCN(C(=O)c2cccs2)CC1`: the inhibition is -11%.

In the case of `COC(=O)C(C)Sc1ccc2nnc(-c3cccc(F)c3)n2n1` (centres undefined), the inhibition was -8.06%.

For `CC(=O)N1CCc2cc(S(=O)(=O)Nc3ccccc3N3CCN(C)CC3)ccc21`, the inhibition was -36.7%.

`O=C(NCCCN1CCOCC1)c1ccccc1NS(=O)(=O)c1ccc(Br)cc1`: the inhibition was -22.1%.

For the compound `Nc1ccc(OCC(O)C[n+]2ccc(CCS(=O)(=O)[O-])cc2)cc1` (centres undefined), the inhibition is 78.9% (active).

Turning to `O=C(C1=C[C@H](c2ccc(C(F)(F)F)cc2)C[C@H](OCc2ccc(CO)cc2)O1)N1CCN(Cc2ccccc2)CC1`, the inhibition is -14.3%.

`O=C(CN1C(=O)c2ccccc2S1(=O)=O)N1CCc2ccccc21`: the inhibition was 62.6% (active).

Take `COC(=O)C1C(=O)c2c([nH]c(C(=O)OCCSC)c2C)CC1C` (centres undefined): the inhibition was -51.7%.

Regarding `OCCC1CN(Cc2ccc3nsnc3c2)CCN1C1CCCC1` (centres undefined), the inhibition is -10%.

Turning to `Cc1cccc(OCC(=O)NCC(=O)N/N=C/c2ccc(N(C)C)cc2)c1`, the inhibition is -13.2%.

On to `Cc1ccc(-c2cn3cc(C)ccc3n2)cc1`, for which the inhibition is 85.2% (active).

Regarding `COc1ccc(C2=Nn3c(nnc3-c3ccccc3OC)SC2)cc1OC1CCCC1`, the inhibition was 63.8% (active).

For `O=C(COC(=O)c1ncc(Cl)c(Cl)c1Cl)NCc1cccs1`, the inhibition is -15.5%.

With `CC(C)CC(CC(C)C)=NNC(=O)c1ccc(CSc2nncn2C)cc1`, the inhibition is -20.2%.

In the case of `Cc1ccc(S(=O)(=O)Nc2nc3ccccc3s2)cc1[N+](=O)[O-]`, the inhibition was 57.4% (active).

On to `NC(N)=Nc1nc(-c2ccccc2)c2cc(Cl)ccc2n1`, for which the inhibition was -17.4%.

As for `O=C1/C(=C/c2ccc(F)cc2)SC(=S)N1CCCC(=O)N1CCCCC1CCO` (centres undefined), the inhibition is -14.7%.

Take `Oc1ccccc1N1CCN(C(=S)NCc2ccccc2)CC1`: the inhibition was -14.6%.

On to `CC1=C(C)CC(C(=O)NNC(=O)c2ccccc2O)C(C(=O)O)C1` (centres undefined), for which the inhibition is -11.4%.

Take `COc1cccc2c1OCC(C(=O)NCc1ccc(Cl)cc1Cl)=C2`: the inhibition is -13%.

On to `COc1cc2c(cc1OC)CN(C(=O)c1cc(=O)c3ccccc3o1)CC2`, for which the inhibition is -36.4%.

On to `C/C(=N\NC(=O)c1ccc2ccccc2c1)c1cccnc1`, for which the inhibition was -12.7%.

On to `COc1cc([N+](=O)[O-])ccc1NC(=S)N1CCN(c2ccccn2)CC1`, for which the inhibition is 60.8% (active).

With `CC12CCC3C(CCC4CC(=O)CCC43C)C1CC(=NO)C2=O` (centres undefined), the inhibition is 52% (active).

`COc1ccc(C(=O)Nc2cccc(NC(=O)c3ccc(OC)cc3OC)n2)c(OC)c1`: the inhibition was -7.03%.

In the case of `NS(=O)(=O)c1ccc(CNC(=O)c2ccc(Cl)cc2[N+](=O)[O-])cc1`, the inhibition is -4.62%.

Take `C[N+](C)(C)CCOP(=O)([O-])OC[C@H](O)CO`: the inhibition was -9.94%.

Turning to `NC(=O)CC(NC(=O)Cc1ccc(Br)cc1)c1ccc(NC2CC3CCC2C3)c([N+](=O)[O-])c1` (centres undefined), the inhibition is -22.9%.

Regarding `COc1ccc(CCNC(=O)C2CCCN2C(=O)Nc2ccccc2)cc1OC` (centres undefined), the inhibition is -48%.

In the case of `Cn1c(Nc2ccccc2)cc(=O)n(C)c1=O`, the inhibition is -38.1%.

On to `COc1ccc(CCNS(=O)(=O)c2ccc(Cl)s2)cc1OC`, for which the inhibition is 6.31%.

Regarding `O=C(CSC1c2ccccc2-c2ccccc21)N/N=C/c1ccccc1`, the inhibition is 9.76%.

On to `CCCCNCCS(=O)(=O)NCc1ccccc1`, for which the inhibition was -9.61%.

Take `CC(C)c1csc(CN2CCC(CO)(Cc3ccccc3)CC2)n1`: the inhibition is -13.8%.

Turning to `CC(C)CN1CC(C)C(=O)N(c2ccccc2)C1=S` (centres undefined), the inhibition was -12.4%.

As to `O=c1c2ccccc2cnn1Cc1n[nH]c(=S)n1-c1ccccc1F`, the inhibition was -33.3%.

For `Cc1ccc(-c2cccc([C@H]3[C@@H]4C=CC[C@@H](C)[C@@H]4C(=O)N3Cc3ccccc3)c2)cc1`, the inhibition is 61.8% (active).

As for `CCCOC(=O)c1[nH]c2c(c1C)C(=O)CC(c1cccs1)C2` (centres undefined), the inhibition was 60.4% (active).

As to `CCOc1ccc(C(=O)CCC(=O)NC2=NCCS2)cc1`, the inhibition was -27.4%.

On to `Cc1ccc(S(=O)(=O)NCCSc2ccccc2)cc1[N+](=O)[O-]`, for which the inhibition is -22.1%.

With `Cc1cc(C)c(SCCc2ccncc2)c(C)c1`, the inhibition is -26.1%.

`O=C(CSc1cccc[n+]1[O-])NCCCc1ccccc1`: the inhibition is -19.4%.

In the case of `Cc1cc(NC(=O)CCC(=O)N(CC(=O)NC2CCCC2)c2ccc(F)cc2)no1`, the inhibition was -5.73%.

With `CC1CCCCN1CCCNc1ccc(C(CC(N)=O)NC(=O)c2ccccc2)cc1[N+](=O)[O-]` (centres undefined), the inhibition is -27.6%.

As for `O=C(NCc1ccco1)c1ccc([N+](=O)[O-])cc1Cl`, the inhibition is -16.6%.

`CCCC(=O)n1nc(NCc2ccc(OC)cc2)nc1NCc1ccc(OC)cc1`: the inhibition is -14.7%.

For the compound `COc1cc(NS(=O)(=O)c2ccc(NC(=S)NC(=O)c3ccccc3)cc2)nc(OC)n1`, the inhibition is 1.17%.

For `Brc1ccc2ncnc(NCc3cccnc3)c2c1`, the inhibition was 12.1%.

As for `COc1ccc(OCC(=O)N2CCN(C(=O)c3cccs3)CC2)cc1`, the inhibition is -6.1%.

For `C/C(=N\NC(=O)c1cc2c(s1)CCC(C)C2)c1cccnc1` (centres undefined), the inhibition is 55.4% (active).

Take `N#C/C=C\Oc1ccc(Cl)cc1N`: the inhibition was -13%.

On to `O=C(CSCc1ccccc1)N1CCc2ccccc21`, for which the inhibition is -80.4%.

Turning to `CN(C)C(=O)c1cc(Br)ccc1Cl`, the inhibition was -23.2%.

On to `CCc1cc2c(N3CCN(c4nnc(CC)s4)CC3)ncnc2s1`, for which the inhibition is 2.26%.

For `O=C(c1ccc(Cl)nc1)N1CCN(S(=O)(=O)c2ccc3c(c2)OCCO3)CC1`, the inhibition is -18.9%.

For the compound `COc1cc(C=NNC(=O)c2cccnc2)ccc1OC(=O)c1ccccc1F`, the inhibition was -15.7%.

With `CCCn1nc(NS(=O)(=O)c2ccccc2)c2cc3cc(C)ccc3nc21`, the inhibition is -7.37%.

With `O=C(c1ccc2c(c1)C(=O)N(Cc1ccncc1)C2=O)N1CCN(S(=O)(=O)c2ccc(OC(F)(F)F)cc2)CC1`, the inhibition was -12.7%.

Consider `Cn1c(CC(=O)NNC(=O)c2ccccc2F)nc2ccccc21`, for which the inhibition is -14.3%.

Consider `Cc1ccc(CCC(=O)Nc2ncc(Cc3cc(Cl)ccc3Cl)s2)o1`, for which the inhibition was 78% (active).

`COc1ccccc1CNS(=O)(=O)c1ccc(C)cc1`: the inhibition was -15.1%.

Consider `COc1ccc(-c2nc(-c3ccccc3)no2)c(OC)c1`, for which the inhibition was 66.6% (active).

On to `O=C(NC(=S)Nc1ccc(Cl)cc1Cl)C1CC1`, for which the inhibition is -42.6%.

Take `CC(C)(C)c1ccc(OC2=CS(=O)(=O)c3ccccc32)cc1`: the inhibition is -61.3%.

As to `O=S(=O)(c1ccc(Br)cc1)c1nc(-c2ccccc2)oc1N1CCOCC1`, the inhibition was -6.56%.

As to `COC(=O)Cc1[nH]n(-c2nc3ccccc3s2)c(=O)c1C(C)=Nc1ccc(OC)cc1`, the inhibition was 80.1% (active).

For the compound `CC1CCc2sc(C(=O)N/N=C/C3CCCCC3)cc2C1` (centres undefined), the inhibition is 1.9%.

Consider `CC1(C)C[C@H]2C3=CCC4[C@@]5(C)CC[C@H](O)[C@](C)(CO)C5CC[C@@]4(C)[C@]3(C)C[C@@H](O)[C@@]2(CO)[C@@H](O)[C@@H]1O` (some centres undefined), for which the inhibition is -7.8%.

`Cc1nonc1C(=O)N/N=C/c1ccc(O)cc1`: the inhibition is -28.8%.

In the case of `O=C(CCn1c(=O)oc2ccccc21)Nc1ccon1`, the inhibition was -14.3%.

With `CC1=NCCN1S(=O)(=O)c1cccc([N+](=O)[O-])c1`, the inhibition was -44.4%.
